Results from PubChem BioAssay (Tox21).
Several values for one entry are separate records, joined by “and”; a condition that tells them apart may be missing. Equal entries are not always repeated. Records with an inconclusive call do not appear. A structure can be active in one record and inactive in another. Activity calls are given as the source filed them. Unless noted, calls follow the shape of the full dose curve.

Legend:
[1] = Nuclear factor erythroid 2-related factor 2/antioxidant responsive element (Nrf2/ARE) small molecule agonists: qHTS cell viability counter screen in human keratinocytes (AID 1919968; active = well fitted curve in the direction sought with a large enough effect in the repeat runs; an effect the other way counts as inactive or inconclusive; also: nearly all actives have a fitted effect of over 55% in size)
In short: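 KeratinoSens cells (HaCaT keratinocytes stably carrying an ARE-luciferase reporter) were seeded at 1,500 cells/well and rested 5 h at 37 C/5% CO2. They were then exposed to compounds in DMSO for 23 h. Viability was read by CellTiter-Fluor fluorescence after 1 h.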

[2] = Nuclear factor erythroid 2-related factor 2/antioxidant responsive element (Nrf2/ARE) small molecule agonists: luciferase reporter gene qHTS assay in human keratinocytes (AID 1919969); also: nearly all actives have a fitted effect of over 35% in size; also: potency is read from the fitted curve at half-maximal effect
[3] = molecular target: Gonadotropin-releasing hormone receptor (Homo sapiens) (UniProt P30968); test: Human gonadotropin-releasing hormone receptor (GnRHR) small molecule agonists, calcium flux assay in GnRHR-HEK293 cells (AID 1920063); also: nearly all actives have a fitted effect of over 35% in size
Gonadotropin-releasing hormone receptor (Homo sapiens), sequence (P30968 whole entry, looked up): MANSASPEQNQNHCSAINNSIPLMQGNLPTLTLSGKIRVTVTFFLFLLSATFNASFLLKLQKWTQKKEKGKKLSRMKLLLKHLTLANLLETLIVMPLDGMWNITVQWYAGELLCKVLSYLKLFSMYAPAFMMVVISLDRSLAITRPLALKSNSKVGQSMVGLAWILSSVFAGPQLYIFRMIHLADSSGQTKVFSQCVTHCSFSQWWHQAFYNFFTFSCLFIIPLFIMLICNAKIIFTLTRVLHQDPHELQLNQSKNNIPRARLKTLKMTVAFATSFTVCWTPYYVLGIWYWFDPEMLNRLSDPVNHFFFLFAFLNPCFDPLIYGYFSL
In short: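 HEK293 cells stably expressing human GnRHR were plated 18 h at 37 °C, loaded with calcium dye 1 h at 37 °C, then given compound in agonist mode; fluorescence (Ex/Em 480/540) read kinetically for 3 min at 1 s intervals.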

[4] = molecular target: KiSS-1 receptor (Homo sapiens) (UniProt Q969F8); test: Human kisspeptin (KISS1R) small molecule agonists, calcium flux assay in KISS1R-HEK293 cells (AID 1920064; active = well fitted curve in the direction sought with a large enough effect in the repeat runs; an effect the other way counts as inactive or inconclusive)
KiSS-1 receptor (Homo sapiens), sequence (Q969F8 whole entry, looked up): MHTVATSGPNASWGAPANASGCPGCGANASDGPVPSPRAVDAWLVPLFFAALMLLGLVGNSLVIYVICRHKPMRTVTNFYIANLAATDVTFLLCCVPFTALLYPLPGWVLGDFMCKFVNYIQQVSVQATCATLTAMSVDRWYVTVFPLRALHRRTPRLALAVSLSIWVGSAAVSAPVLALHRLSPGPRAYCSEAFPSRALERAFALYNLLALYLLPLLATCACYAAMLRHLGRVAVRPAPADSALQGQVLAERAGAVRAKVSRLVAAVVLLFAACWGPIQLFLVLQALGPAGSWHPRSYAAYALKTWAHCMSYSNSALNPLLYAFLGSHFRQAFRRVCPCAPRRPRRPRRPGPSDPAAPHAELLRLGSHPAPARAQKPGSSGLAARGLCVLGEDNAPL
In short: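 HEK293 cells stably expressing human KISS1R were plated 18 h at 37 °C, loaded with calcium dye for 1 h at 37 °C, then given compound by pin tool. Fluorescence (Ex/Em 480/540) was read kinetically for 3 min.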

[5] = G protein-coupled receptor (GPCR) small molecule agonists, calcium flux assay: HEK293 wild type cell line counter screen (AID 1920065)
In short: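 Cells were plated and cultured 18 h at 37 C/5% CO2, then loaded with calcium dye for 1 h at 37 C. Compounds in DMSO were pin-transferred in agonist mode, and fluorescence (Ex/Em 480/540) was read kinetically for 3 min at 1 s intervals.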

[6] = p53 small molecule agonists, cell-based qHTS assay with human liver microsomes: qHTS cell viability counter screen (AID 1963579); also: nearly all actives have a fitted effect of over 45% in size
In short: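 Metabolically activated exposure: compounds, human liver microsomes and NADPH (0.5 mg/mL final apiece) were added to p53RE-bla cells seeded 5 h earlier, left 16 h at 37 C, and then assessed for viability by CellTiter-Glo luminescence.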

[7] = p53 small molecule agonists, cell-based qHTS assay: qHTS cell viability counter screen (AID 1963581); also: nearly all actives have a fitted effect of over 45% in size
In short: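 p53RE-bla HCT-116 cells were exposed to compounds for 16 h at 37 C; after the beta-lactamase FRET read in the same wells, CellTiter-Glo was added and luminescence (intracellular ATP) read after 30 min at room temperature.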

[8] = p53 small molecule agonists, cell-based qHTS assay (AID 1963582; active = well fitted activation curve with a large enough effect in the signal ratio in the repeat runs, not every such curve was filed as active; the % refers to the signal ratio)
In short: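 p53RE-bla beta-lactamase reporter cells rested 5 h at 37 C/5% CO2, then received compounds in DMSO by pin transfer and were incubated 16 h at 37 C. LiveBLAzer B/G FRET substrate was loaded for 2 h at room temperature before fluorescence reading.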

[9] = molecular target: 5-hydroxytryptamine receptor 2A (Homo sapiens) (UniProt P28223); test: 5-hydroxytryptamine receptor 2A (HTR2A) small molecule antagonists, cell-based qHTS assay (AID 1963586); also: nearly all actives have a fitted effect of over 45% in size
5-hydroxytryptamine receptor 2A (Homo sapiens), sequence (P28223 whole entry, looked up): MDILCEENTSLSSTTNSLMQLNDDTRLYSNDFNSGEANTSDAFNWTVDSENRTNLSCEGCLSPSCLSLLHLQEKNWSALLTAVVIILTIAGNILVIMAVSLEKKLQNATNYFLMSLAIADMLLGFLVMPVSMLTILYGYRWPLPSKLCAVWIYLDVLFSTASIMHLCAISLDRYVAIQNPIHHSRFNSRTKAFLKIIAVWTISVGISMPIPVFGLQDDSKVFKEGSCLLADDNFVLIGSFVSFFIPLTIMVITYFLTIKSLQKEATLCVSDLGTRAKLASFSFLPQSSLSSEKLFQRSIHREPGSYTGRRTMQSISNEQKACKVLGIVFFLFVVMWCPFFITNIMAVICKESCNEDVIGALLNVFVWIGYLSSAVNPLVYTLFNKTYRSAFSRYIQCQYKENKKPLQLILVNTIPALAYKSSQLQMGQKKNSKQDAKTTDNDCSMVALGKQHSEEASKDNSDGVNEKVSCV
In short: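 Antagonist-mode intracellular calcium assay: DOI (4 nM) added after 5 min compound pre-incubation at room temperature to dye-loaded HTR2A-CHO cells. Fluorescence followed for 3 min, sampled every second.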

[10] = molecular target: 5-hydroxytryptamine receptor 2A (Homo sapiens) (UniProt P28223); test: 5-hydroxytryptamine receptor 2A (HTR2A) small molecule agonists, cell-based qHTS assay (AID 1963587); also: nearly all actives have a fitted effect of over 30% in size
In short: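 CHO cells stably expressing human HTR2A, plated 18 h, loaded with calcium dye 1 h at 37 C. Agonist mode: compounds added and intracellular calcium fluorescence recorded kinetically for 2 min at 1 sec intervals.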

[11] = molecular target: Muscarinic acetylcholine receptor M1 (Homo sapiens) (UniProt P11229); test: Cholinergic receptor muscarinic 1 (CHRM1) small molecule antagonists, cell-based qHTS assay (AID 1963588); also: nearly all actives have a fitted effect of over 40% in size; also: potency is read from the fitted curve at half-maximal effect
Muscarinic acetylcholine receptor M1 (Homo sapiens), sequence (P11229 whole entry, looked up): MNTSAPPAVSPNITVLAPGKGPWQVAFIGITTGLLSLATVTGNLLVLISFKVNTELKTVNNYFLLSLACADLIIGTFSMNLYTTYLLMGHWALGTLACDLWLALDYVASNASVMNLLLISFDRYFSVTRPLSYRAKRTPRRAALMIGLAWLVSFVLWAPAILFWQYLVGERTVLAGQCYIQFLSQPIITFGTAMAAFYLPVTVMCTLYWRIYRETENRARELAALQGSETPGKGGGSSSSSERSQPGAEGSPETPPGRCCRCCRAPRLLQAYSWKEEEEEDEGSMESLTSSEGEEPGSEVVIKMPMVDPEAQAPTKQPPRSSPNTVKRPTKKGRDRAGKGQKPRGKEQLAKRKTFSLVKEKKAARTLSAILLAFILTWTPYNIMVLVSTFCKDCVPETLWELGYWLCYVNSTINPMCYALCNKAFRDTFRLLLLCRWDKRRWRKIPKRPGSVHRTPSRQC
In short: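 CHRM1-CHO calcium-flux assay, antagonist mode. Cells were seeded 18 h, dye-loaded 1 h at 37 C and given compound for 5 min at RT, then acetylcholine was added at 50nM. FDSS fluorescence was read 3 min; 15 concentrations, three runs.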

[12] = molecular target: Muscarinic acetylcholine receptor M1 (Homo sapiens) (UniProt P11229); test: Cholinergic receptor muscarinic 1 (CHRM1) small molecule agonists, cell-based qHTS assay (AID 1963589); also: nearly all actives have a fitted effect of over 35% in size
In short: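 CHO cells stably expressing human CHRM1, seeded 18 h at 37 C/5% CO2, dye-loaded 1 h at 37 C, then given compound in agonist mode; intracellular calcium fluorescence read kinetically at 1 s intervals. Fifteen concentrations, three independent runs.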

[13] = cAMP Responsive Elements (CRE) small molecule agonists, cell-based qHTS assay (AID 1963590)
In short: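 CRE-bla HEK 293T cells in DMEM with 10% dialyzed FBS, NEAA, pyruvate and 25 mM HEPES were plated 18 h at 37 C/5% CO2, then exposed to compounds in DMSO for 3 h before LiveBLAzer B/G FRET substrate addition.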

[14] = cAMP Responsive Elements (CRE) small molecule antagonists, cell-based qHTS assay (AID 1963591; active = well fitted inhibition curve with a large enough effect in the signal ratio in the repeat runs, not every such curve was filed as active; the % refers to the signal ratio)
In short: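 CRE-bla HEK293T cells were plated 18 h at 37 °C/5% CO2, pinned with compound in DMSO, then stimulated with NKH477 at 0.25 uM final for 3 h. LiveBLAzer B/G FRET substrate was added and plates incubated 2 h at room temperature.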

[15] = molecular target: Beta-2 adrenergic receptor (Homo sapiens) (UniProt P07550); test: Adrenergic beta2 receptor (ADRB2) small molecule antagonists, cell-based qHTS assay (AID 1963592); also: series mostly up to about 92 µM; nearly all actives have a fitted effect of over 50% in size
Beta-2 adrenergic receptor (Homo sapiens), sequence (P07550 whole entry, looked up): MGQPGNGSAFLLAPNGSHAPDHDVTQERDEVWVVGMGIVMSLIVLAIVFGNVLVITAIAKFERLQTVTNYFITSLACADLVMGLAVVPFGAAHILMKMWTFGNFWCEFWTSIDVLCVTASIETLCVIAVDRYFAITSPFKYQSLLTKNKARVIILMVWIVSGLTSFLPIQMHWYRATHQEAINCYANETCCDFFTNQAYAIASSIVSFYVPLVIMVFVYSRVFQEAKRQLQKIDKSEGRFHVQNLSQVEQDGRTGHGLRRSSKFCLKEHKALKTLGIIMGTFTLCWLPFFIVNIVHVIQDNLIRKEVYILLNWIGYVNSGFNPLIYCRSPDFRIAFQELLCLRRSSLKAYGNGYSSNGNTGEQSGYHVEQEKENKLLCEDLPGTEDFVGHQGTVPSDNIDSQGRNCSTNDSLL
In short: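 Cells (CHO, stable ADRB2 overexpression) incubated 18-20hr at 37C; compounds added from DMSO; agonist mix (1nM isoproterenol, 100uM IBMX, 25uM Ro-20-1724) added; 0.5hr RT; d2-cAMP and anti-cAMP-cryptate added; 1hr RT; 665/615 nm read.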

[16] = molecular target: Beta-2 adrenergic receptor (Homo sapiens) (UniProt P07550); test: Adrenergic beta2 receptor (ADRB2) small molecule agonists, cell-based qHTS assay (AID 1963593);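 also: CHO cells stably overexpressing human ADRB2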
In short: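 CHO cells stably over-expressing ADRB2 were plated overnight at 37C, then dosed with compounds plus a stimulation mix containing 100uM IBMX and 25uM Ro-20-1724 for 0.5hr at room temperature. cAMP was measured by HTRF competition, 1hr.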

[17] = molecular target: D(2) dopamine receptor (Homo sapiens) (UniProt P14416); test: Dopamine D2 receptor (DRD2) small molecule agonists, cell-based qHTS assay (AID 1963594); also: nearly all actives have a fitted effect of over 35% in size
D(2) dopamine receptor (Homo sapiens), sequence (P14416 whole entry, looked up): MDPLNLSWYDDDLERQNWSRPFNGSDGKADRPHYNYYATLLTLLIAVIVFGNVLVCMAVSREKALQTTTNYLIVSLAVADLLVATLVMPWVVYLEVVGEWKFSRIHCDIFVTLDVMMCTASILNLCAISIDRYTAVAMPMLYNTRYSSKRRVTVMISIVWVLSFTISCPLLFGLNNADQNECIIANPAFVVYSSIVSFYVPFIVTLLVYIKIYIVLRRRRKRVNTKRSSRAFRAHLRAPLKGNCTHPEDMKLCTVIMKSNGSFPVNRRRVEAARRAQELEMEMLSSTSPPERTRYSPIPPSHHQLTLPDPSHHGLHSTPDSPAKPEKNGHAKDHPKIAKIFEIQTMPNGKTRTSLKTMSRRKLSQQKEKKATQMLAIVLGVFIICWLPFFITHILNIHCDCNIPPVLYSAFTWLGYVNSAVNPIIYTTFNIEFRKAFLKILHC
In short: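 HEK293 cells stably expressing human DRD2, pre-treated with PDE inhibitor Ro20-1724 (0.1 mM final) and compound 10 min at room temperature, then stimulated with NKH477 (200nM […]) for 30 min. cAMP read by HTRF (665/620 nm).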

[18] = molecular target: D(2) dopamine receptor (Homo sapiens) (UniProt P14416); test: Dopamine D2 receptor (DRD2) small molecule antagonists, cell-based qHTS assay (AID 1963595; active = well fitted inhibition curve with a large enough effect in the signal ratio in the repeat runs, with a control signal flat; the % refers to the signal ratio)
In short: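 Stable D2 receptor HEK293 line, 24 h after seeding. Compound preincubated 10 min, then quinpirole (12 nM) with forskolin analogue NKH477 (200 nM), 30 min, room temperature. Detection by time-resolved FRET of cAMP.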

[19] = p53 small molecule agonists, cell-based qHTS assay with rat liver microsomes: qHTS cell viability counter screen (AID 1963580); also: nearly all actives have a fitted effect of over 45% in size; also: potency is read from the fitted curve at half-maximal effect
In short: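 Viability is assessed in parallel with the p53 reporter read: HCT-116 p53RE-bla cells receive compounds plus rat microsomes and NADPH (0.5 mg/mL final apiece), incubate 16 h at 37 C, and then CellTiter-Glo luminescence is recorded.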

[20] = p53 small molecule agonists, cell-based qHTS assay with rat liver microsomes (AID 1963578)
In short: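 Agonist mode in p53RE-bla reporter cells, with compounds co-incubated 16 h at 37 C alongside 0.5 mg/mL rat liver microsomes and 0.5 mg/mL NADPH (final), followed by a 2 h LiveBLAzer detection step.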

Measured: Potency

CCOP(=S)(OCC)Oc1ccc([N+](=O)[O-])cc1
active: [11] 9.54 µM and 18.3 µM
inactive: [1] | [2] | [3] | [4] | [5] | [6] | [7] | [8] | [9] | [10] | [12] | [13] | [14] | [15] | [16] | [17] | [18]

O=P1(NCCCl)OCCCN1CCCl (stereo unspecified)
inactive: [1] | [2] | [3] | [4] | [5] | [19] | [7] | [13] | [14] | [15] | [16] | [18]

Cc1ccccc1CCl
inactive: [1] | [2] | [3] | [4] | [20] | [6] | [19] | [7] | [8] | [9] | [10] | [11] | [12] | [13] | [14] | [15] | [17] | [18]

N#Cc1ccc(O)cc1
inactive: [1] | [2] | [3] | [4] | [5] | [19] | [7] | [8] | [9] | [10] | [11] | [12] | [13] | [15] | [17] | [18]

CCCCCCC#N
inactive: [1] | [2] | [3] | [4] | [20] | [6] | [19] | [7] | [9] | [10] | [12] | [13] | [14] | [15] | [17] | [18]

COP(=O)(OC)OC=C(Cl)Cl
inactive: [1] | [3] | [4] | [5] | [7] | [13] | [14] | [15] | [16] | [17] | [18]
412 nM (active) and inactive: [19]
55 µM (active) and inactive: [2]

CC(C)=CC1C(C(=O)OCN2C(=O)C3=C(CCCC3)C2=O)C1(C)C (stereo unspecified)
inactive: [1] | [3] | [4] | [20] | [6] | [19] | [7] | [9] | [10] | [12] | [14] | [16] | [17]
active: [2] 48.6 µM and 26.6 µM | [11] 8.18 µM

CC(C)CCON=O
inactive: [1] | [2] | [3] | [4] | [20] | [6] | [19] | [7] | [8] | [9] | [10] | [11] | [12] | [13] | [14] | [15] | [17] | [18]

CCCCCCCCn1cc[n+](C)c1
inactive: [1] | [2] | [3] | [4] | [20] | [6] | [19] | [7] | [8] | [9] | [10] | [12] | [13] | [14] | [15] | [17] | [18]

O=[N+]([O-])c1ccc(Cl)c(Cl)c1
inactive: [1] | [2] | [3] | [4] | [5] | [19] | [7] | [9] | [10] | [11] | [12] | [13] | [14] | [15] | [17] | [18]

CCNc1nc(NC(C)C)nc(SC)n1
inactive: [1] | [2] | [3] | [4] | [5] | [19] | [7] | [9] | [10] | [11] | [12] | [13] | [14] | [15] | [17] | [18]

CN=C=O
inactive: [1] | [2] | [3] | [4] | [20] | [6] | [19] | [7] | [9] | [10] | [11] | [12] | [13] | [14] | [15] | [17] | [18]

Cc1cc(Cl)ccc1N
inactive: [1] | [2] | [3] | [4] | [5] | [19] | [7] | [9] | [11] | [12] | [13] | [14] | [15] | [17] | [18]

CCCn1cc[n+](C)c1
inactive: [1] | [2] | [3] | [4] | [5] | [6] | [19] | [9] | [10] | [11] | [12] | [13] | [15] | [16] | [17]

Nc1c(Cl)cc([N+](=O)[O-])cc1Cl
inactive: [1] | [2] | [3] | [4] | [5] | [19] | [7] | [9] | [10] | [11] | [12] | [13] | [14] | [15] | [16] | [17] | [18]

COCC(=O)N(c1c(C)cccc1C)C(C)C(=O)OC (stereo unspecified)
inactive: [1] | [2] | [3] | [4] | [20] | [6] | [19] | [7] | [8] | [9] | [10] | [11] | [12] | [14] | [15] | [17] | [18]
